Assay in all cases: PBM binding z-score (relative to random genomic background probes); higher = stronger binding; sequences stand for … in GC…GCGATTGACAGCGTAGAATGAAGG
Assay [1] relates to FXR:RXRa (NR concentration 270 nM, RXRa partner concentration 90 nM). An outline of the steps: (§1)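 Scanned fluorescence from custom Agilent 4×180K protein-binding microarrays was regression-normalized. Binding z-scores use random background probes as reference. Ligand-free nuclear receptor dimers were incubated on the arrays for 1 h and detected with antibodies against each partner (one per run).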

Assay [2] deals with LXRa:RXRa (NR concentration 270 nM, RXRa partner concentration 90 nM). An outline of the steps:
as §1

In assay [3] the test system is LXRa homodimer (NR concentration 270 nM). The method, boiled down: as §1
Assay [4] relates to LXRb:RXRa (NR concentration 270 nM, RXRa partner concentration 90 nM). An outline of the steps:
as §1

In assay [5] the test system is LXRb homodimer (NR concentration 270 nM). The method, boiled down: as §1
The test system of assay [6] is PPARa:RXRa (NR concentration 270 nM, RXRa partner concentration 90 nM). An outline of the steps: as §1
Assay [7] relates to PPARg:RXRa (NR concentration 180 nM, RXRa partner concentration 90 nM). An outline of the steps:
as §1

Assay [8] concerns PPARg:RXRa 270nM:90nM, anti-RXR (NR concentration 270 nM, RXRa partner concentration 90 nM). An outline of the steps:
as §1

Assay [9] concerns PPARg:RXRa 30nM:10nM, anti-RXR (NR concentration 30 nM, RXRa partner concentration 10 nM). The method, boiled down: as §1
For assay [10], the system named is PPARg:RXRa 90nM:30nM, anti-RXR (NR concentration 90 nM, RXRa partner concentration 30 nM). An outline of the steps:
as §1

The subject of assay [11] is PPARg:RXRa DBDmut IVT, anti-RXR (DBD mutation: RXRa K156A/R161A, NR concentration 270 nM, RXRa partner concentration 90 nM). An outline of the steps: as §1
Assay [12] relates to PPARg:RXRa IVT, anti-PPARg (NR concentration 270 nM, RXRa partner concentration 90 nM). An outline of the steps: as §1
In assay [13] the test system is PPARg DBDmut:RXRa IVT, anti-PPARg (DBD mutation: PPARg1 K132A/R137A, NR concentration 270 nM, RXRa partner concentration 90 nM). The method, boiled down: as §1
The test system of assay [14] is PPARg DBDmut IVT, anti-PPARg (DBD mutation: PPARg1 K132A/R137A, NR concentration 270 nM). An outline of the steps: as §1
The subject of assay [15] is PPARg homodimer (NR concentration 180 nM). The method, boiled down:
as §1

Assay [16] concerns PXR:RXRa (NR concentration 270 nM, RXRa partner concentration 90 nM). An outline of the steps: as §1
The test system of assay [17] is PXR homodimer (NR concentration 270 nM). An outline of the steps: as §1
For assay [18], the system named is RARa:RXR (NR concentration 270 nM, RXRa partner concentration 90 nM). The method, boiled down: as §1
Assay [19] concerns RARa homodimer (NR concentration 270 nM). An outline of the steps:
as §1

In assay [20] the test system is RARb:RXRa (NR concentration 270 nM, RXRa partner concentration 90 nM). The method, boiled down: as §1

Regarding TCTGCTAGGTCAGTTTGTCAGCTAACGAGCTGCC, the PBM binding z-score in assay [1] is 0.772; in assay [2], 0.567; in assay [3] it was -0.461; in assay [4], 0.457; in assay [5] it was 0.977; in assay [6] it was 1.03. Besides, the PBM binding z-score was -0.179 in assay [7]; 1.12 in [8]; 1.38 in assay [9]; 1.4 in [10]; 2.1 in assay [11]; 2.5 in [12]. Further, the PBM binding z-score in [13] was 0.124; in [14], 0.15; in assay [15] it was -0.156; in assay [16] it was 0.322; in [17], -0.604; in assay [18], 0.454. For the same sequence, the values for the PBM binding z-score in assay [19] and in assay [20] were -0.407 and 2.72, respectively.

As for ATCTCTAGGTAACCAAGGTCAGTGAATGCCGAAC, the PBM binding z-score in assay [1] was determined as 1.59; in [2], 2.3; in assay [3], 1.46; in [4], 1.91; in [5], 0.895; in assay [6], 2.72. Also, the PBM binding z-score in [7] turned out to be 1.79; in assay [8], 1.92; in [9], 0.476; in assay [10] it was 1.39; in [11] it was 4.04; in assay [12], 3.81. For the same sequence, the PBM binding z-score in assay [13] came out at 1.28; in assay [14], 1.3; in [15], 1.93; in assay [16], 2.47; in assay [17] it was 1.21; in assay [18], 2.26. For the same sequence, the PBM binding z-score stood at 2.02 in assay [19] and 2.7 in assay [20].

Take TTACCAAGGTGAGCTCAGGTCGTTGATCCAACTC: the PBM binding z-score in assay [1] is 1.26; in [2], 0.561; in [3], -0.29; in [4] it was 0.42; in [5] it was -1.08; in [6], 0.894. Further, the PBM binding z-score in [7] is -0.199; in assay [8], 0.203; in assay [9] it was -0.185; in assay [10], -0.151; in [11], 1.23; in assay [12], 1.8. Besides, the PBM binding z-score in assay [13] is 0.00673; in [14] it was -0.46; in assay [15] it was -0.274; in assay [16], 3.09; in assay [17], -0.622; in [18], 0.823. Further, the PBM binding z-score in assay [19] was -0.956; in [20], 1.33.

For the sequence TCATATAGGTAAATGGTAGGTGAAAGTCCGATCT, the PBM binding z-score in assay [1] came to 1.34; in assay [2], 1.54; in [3], 0.813; in assay [4], 1.26; in assay [5], 0.456; in assay [6], 1.8. The PBM binding z-score was 1.39 in [7]; 3.17 in assay [8]; 3.85 in assay [9]; 3.74 in [10]; 4.03 in [11]; 3.04 in [12]. For the same sequence, the PBM binding z-score in assay [13] came to 0.629; in assay [14], 0.943; in [15], 1.37; in assay [16] it was 0.974; in assay [17], 0.669; in assay [18], 1.43. Moreover, the PBM binding z-score came to 1.61 in assay [19] and 0.698 in assay [20].

Take CCTAGTGGGCCATCAGGTCATTGATATCAACGTT: the PBM binding z-score was 1.47 in [1]; 1.04 in assay [2]; 0.915 in assay [3]; 1.63 in assay [4]; -0.159 in [5]; 2.74 in [6]. The PBM binding z-score in [7] was 3.06; in [8] it was 3.69; in assay [9], 1.05; in [10], 2.74; in assay [11], 4.56; in [12], 5.23. Moreover, the PBM binding z-score is -0.169 in [13]; 0.327 in assay [14]; 1.35 in assay [15]; 1.62 in assay [16]; 0.58 in [17]; 1.86 in assay [18]. The PBM binding z-score in assay [19] turned out to be 0.517; in assay [20], 1.94.

In the case of TGTCAAAGTTCAAAAGTAACGTAAGTATCCACAC, the PBM binding z-score in [1] was 6.34; in assay [2], 6.07; in assay [3], 4.09; in assay [4], 4.04; in assay [5], 2.53; in [6], 4.83. Moreover, the PBM binding z-score in assay [7] was 7.77; in assay [8] it was 6.63; in [9], 4.65; in assay [10], 6.63; in assay [11], -0.0254; in [12] it was 3.6. In addition, the PBM binding z-score in assay [13] came to 1.92; in [14] it was 2.39; in assay [15] it was 1.89; in assay [16], 4.46; in assay [17], 3.74; in assay [18], 3.65. Also, the PBM binding z-score turned out to be 1.1 in assay [19] and 4.6 in assay [20].

With ACTAGCAGGCCAAGTTTGGGTCAATCAAACAAAG, the PBM binding z-score in [1] is 0.471; in assay [2], 0.228; in [3], -0.484; in [4], 0.918; in assay [5], -1.03; in [6], 1.55. Also, the PBM binding z-score was -0.0982 in assay [7]; 0.263 in assay [8]; -0.327 in assay [9]; -0.105 in assay [10]; 0.842 in assay [11]; 0.959 in assay [12]. Further, the PBM binding z-score in assay [13] is -0.753; in assay [14], -0.879; in assay [15], 0.326; in [16] it was 0.526; in assay [17], -0.382; in assay [18], 1.33. The PBM binding z-score in assay [19] was -0.558; in assay [20], 1.65.
